In PubChem BioAssay (NCATS):
“And” between values parts separate entries of the source, which are not always exact repeats. Equal entries are not always repeated. A number with no mark means an inactive call. Inconclusive results are not listed. Where a call stands in place of a potency, no number is given. The source made the active and inactive calls. Unless noted, calls come from the whole dose curve; as a rule, active = well fitted curve in the direction sought with a large enough effect; inconclusive = small, poorly fitted or top-dose-only effect, or another doubt; inactive = no such curve, though single readings can be large; an effect the other way counts as inactive or inconclusive.

Assays:
[1] = qHTS assay for small molecule disruptors of the mitochondrial membrane potential - 1 hr assay (AID 651754; calls by dose curve; note: nearly all actives have a fitted effect of over 35% in size; note: potency is the fitted concentration of half-maximal effect)
In short: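 Steps: seed HepG2 cells and let attach overnight; pin-transfer compound or vehicle; incubate 1 hr at 37C; add Mito-MPS dye for 30 min; read two-channel fluorescence for monomer and aggregate forms.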

[2] = qHTS assay for small molecule disruptors of the mitochondrial membrane potential - 5 hr assay (AID 651755; calls by dose curve; note: nearly all actives have a fitted effect of over 40% in size)
In short: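 HepG2, 2,000 cells/well, overnight attach; cpd or DMSO 5 hr, 37C/5% CO2; Mito-MPS 30 min 37C; fluor 490/535 + 540/590 nm.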

[3] = qHTS assay for environmental chemicals that activate the Aryl hydrocarbon Receptor (AhR) signaling pathway (AID 651777); conditions: 1A2-DRE human hepatoma cells, luciferase, 24 h; activation: hits give high values; note: nearly all actives have a fitted effect of over 15% in size
In short: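 Quantitative HTS in stably transfected human liver-derived cells whose luciferase gene sits downstream of the CYP1A2 promoter and dioxin response element. After 24 hr exposure at 37 C, One-Glo luminescence was measured.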

[4] = target: Nuclear receptor ROR-gamma (Homo sapiens) (UniProt P51449); assay: qHTS assay for small molecule antagonists of the retinoid-related orphan receptor gamma (ROR-gamma) signaling pathway (AID 651802);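 note: CHO cells with doxycycline-induced ROR-gamma expression; series mostly up to about 92 µM; nearly all actives have a fitted effect of over 60% in size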
Nuclear receptor ROR-gamma (Homo sapiens), sequence (P51449 whole entry, looked up): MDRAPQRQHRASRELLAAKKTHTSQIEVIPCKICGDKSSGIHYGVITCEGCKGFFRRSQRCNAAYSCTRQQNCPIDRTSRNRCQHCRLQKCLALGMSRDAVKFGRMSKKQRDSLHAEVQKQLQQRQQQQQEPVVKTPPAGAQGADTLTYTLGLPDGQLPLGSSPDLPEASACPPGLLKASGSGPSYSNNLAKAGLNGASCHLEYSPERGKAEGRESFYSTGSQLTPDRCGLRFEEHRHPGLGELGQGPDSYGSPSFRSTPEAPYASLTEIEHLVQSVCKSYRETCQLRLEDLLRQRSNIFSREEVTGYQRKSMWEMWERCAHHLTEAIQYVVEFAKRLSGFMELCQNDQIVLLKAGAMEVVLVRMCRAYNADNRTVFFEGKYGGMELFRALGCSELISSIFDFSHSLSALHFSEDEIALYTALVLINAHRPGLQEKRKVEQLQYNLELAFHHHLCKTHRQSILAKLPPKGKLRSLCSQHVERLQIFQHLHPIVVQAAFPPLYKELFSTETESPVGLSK
In short: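 Antagonism is scored as a fall in luminescence from a RORE-luciferase reporter in CHO cells expressing ROR under a TET-inducible promoter, measured 16hr after doxycycline induction in the presence of compound.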

[5] = qHTS assay for small molecule agonists of the antioxidant response element (ARE) signaling pathway measured by Nrf2-dependant transcriptional activity (AID 720636; active = well fitted curve in the direction sought with a large enough effect in the repeat runs; an effect the other way counts as inactive or inconclusive)
In short: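 Quantitative HTS format in HepG2 cells stably expressing an ARE-luciferase reporter; 16 hr compound treatment at 37 C, luciferase signal detected with ONE-Glo.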

[6] = qHTS assay for small molecule antagonists of the retinoid-related orphan receptor gamma (ROR-gamma) signaling pathway - cell viability counter screen (AID 720652; active = well fitted curve in the direction sought with a large enough effect in the repeat runs; an effect the other way counts as inactive or inconclusive;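 note: CHO reporter cells with doxycycline-induced ROR-gamma expression; series mostly up to about 92 µM; compound exposure lasted 16 hr before ATP read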)
In short: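 Cytotoxicity is quantified via intracellular ATP (CellTiter-Glo luminescence) in doxycycline-induced CHO ROR response element-luciferase reporter cells treated with compound for 16 hr at 37 C, 5% CO2.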

[7] = qHTS assay for small molecule agonists of the antioxidant response element (ARE) signaling pathway measured by Nrf2-dependant transcriptional activity - cell viability counter screen (AID 720653; active = well fitted curve in the direction sought with a large enough effect in the repeat runs; an effect the other way counts as inactive or inconclusive); conditions: ARE-bla HepG2 viability, CellTiter-Glo ATP luminescence, 16 h; hits give low values
In short: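 Cytotoxicity counter screen: intracellular ATP quantified by CellTiter-Glo luminescence in the same ARE-bla HepG2 plates, after 16 h compound exposure and a 2 h beta-lactamase substrate step.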

[8] = qHTS assay for cell viability of HEK293 cells (AID 743288); conditions: ATP luminescence (CellTiter-Glo), 18 h, hits give low values; note: nearly all actives have a fitted effect of over 50% in size
In short: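 Parental HEK293 cells, 2,000 per well, preincubated at least 5 h at 37 C, then exposed to compounds in DMSO for 18 h at 37 C. Viability by CellTiter-Glo ATP luminescence after 30 min at room temperature.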

[9] = qHTS assay for cell viability of the p53RE-bla HCT-116 cell line (AID 743292); note: nearly all actives have a fitted effect of over 55% in size
In short: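 Viability of compound-treated p53RE-bla HCT-116 cells is taken from ATP-dependent luciferase luminescence. Treatment lasts 16 h at 37 C after a 5 h settling period; detection follows 30 min at room temperature.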

[10] = target: Nuclear receptor subfamily 1 group I member 2 (Rattus norvegicus) (UniProt Q9R1A7); assay: qHTS assay for small molecule activators of the rat pregnane X receptor (rPXR) signaling pathway (AID 651751; call rule not given here); conditions: rPXR reporter cells, luciferase (One-Glo), 24 h
Nuclear receptor subfamily 1 group I member 2 (Rattus norvegicus), sequence (Q9R1A7 whole entry, looked up): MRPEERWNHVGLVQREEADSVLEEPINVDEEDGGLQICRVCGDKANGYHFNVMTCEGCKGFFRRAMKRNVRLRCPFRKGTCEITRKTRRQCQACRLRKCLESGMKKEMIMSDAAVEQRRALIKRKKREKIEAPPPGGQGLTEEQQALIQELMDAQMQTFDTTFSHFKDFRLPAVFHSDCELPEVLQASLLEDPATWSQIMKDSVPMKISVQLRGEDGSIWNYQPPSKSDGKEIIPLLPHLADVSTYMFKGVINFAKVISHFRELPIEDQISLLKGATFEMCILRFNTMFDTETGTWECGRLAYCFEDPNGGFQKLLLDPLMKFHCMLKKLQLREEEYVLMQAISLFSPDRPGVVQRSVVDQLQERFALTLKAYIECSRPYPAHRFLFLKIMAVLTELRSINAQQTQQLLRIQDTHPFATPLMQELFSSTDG

[11] = qHTS assay for small molecule activators of the human pregnane X receptor (PXR) signaling pathway (AID 720659; call rule not given here)
[12] = target: Peroxisome proliferator-activated receptor alpha (Homo sapiens) (UniProt Q07869); assay: qHTS assay for small molecule agonists of the peroxisome proliferator-activated receptor alpha (PPARalpha) signaling pathway (AID 651778); conditions: PathHunter PPARalpha complementation, chemiluminescence, 6 h; hits give high values
Peroxisome proliferator-activated receptor alpha (Homo sapiens), sequence (Q07869 whole entry, looked up): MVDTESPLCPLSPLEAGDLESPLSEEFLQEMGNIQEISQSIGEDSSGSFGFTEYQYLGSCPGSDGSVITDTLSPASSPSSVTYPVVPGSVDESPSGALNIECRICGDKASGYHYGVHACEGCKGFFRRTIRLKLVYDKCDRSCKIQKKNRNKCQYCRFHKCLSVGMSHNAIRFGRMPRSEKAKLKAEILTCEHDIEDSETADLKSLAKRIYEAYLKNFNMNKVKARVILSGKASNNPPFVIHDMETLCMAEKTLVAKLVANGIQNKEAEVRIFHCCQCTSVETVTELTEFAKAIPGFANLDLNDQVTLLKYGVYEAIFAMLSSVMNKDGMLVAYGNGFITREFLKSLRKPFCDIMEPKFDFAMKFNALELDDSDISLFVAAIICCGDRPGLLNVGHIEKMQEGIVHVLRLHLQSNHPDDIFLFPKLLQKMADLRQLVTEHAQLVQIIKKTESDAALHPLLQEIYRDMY
In short: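 Chemiluminescence from complemented enzyme reported PPARalpha activation in cells after 6 hr of compound treatment at 37 C. The detection reagent was incubated for 60 min at room temperature, and compounds were scored as agonists.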

[13] = target: Tumor necrosis factor (Homo sapiens) (UniProt P01375); assay: qHTS assay to identify small molecules that stimulate Tumor Necrosis Factor-alpha (TNF-alpha) secretion (AID 651757; active = well fitted curve in the direction sought with a large enough effect in the signal ratio; the % refers to the signal ratio)
Tumor necrosis factor (Homo sapiens), sequence (P01375 whole entry, looked up): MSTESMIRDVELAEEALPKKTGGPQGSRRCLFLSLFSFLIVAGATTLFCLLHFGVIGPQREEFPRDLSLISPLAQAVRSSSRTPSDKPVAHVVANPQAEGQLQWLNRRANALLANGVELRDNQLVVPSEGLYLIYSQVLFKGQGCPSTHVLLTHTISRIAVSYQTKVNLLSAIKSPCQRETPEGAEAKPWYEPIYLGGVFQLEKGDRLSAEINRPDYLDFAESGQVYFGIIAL
In short: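 Secreted TNF-alpha from compound-treated THP-1 cells (17 hrs, 37 C) was quantified with a homogeneous time-resolved fluorescence antibody assay.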

[14] = qHTS assay to identify small molecules that stimulate interleukin-8 (IL-8) secretion (AID 651758; active = well fitted activation curve with a large enough effect in the signal ratio; the % refers to the signal ratio)
In short: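 Secreted IL-8 measured by TR-FRET sandwich (cryptate and XL665 antibodies) from THP-1 cells exposed to compound overnight (16 hrs, 37 C).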

SMILES | Potency [1] | Potency [2] | activation [3] | Potency [4] | outcome [5] | Potency [6] | max response [7] [%] | max response [8] | Potency [9] | max response [10] | outcome [11] | max response [12] | Potency [13] | Potency [14]
CC(C)(O)CCC(C)(C)O | inactive | inactive | 1.58% | inactive | inactive | inactive | -2.27 | 2.13% | inactive | 3.24% | inactive | – | – | –
COC(=O)CS | inactive | inactive | -0.254% | inactive | inactive | inactive | – | 3.47% | inactive | -1.83% | inactive | -1.38% | – | –
CC(C)(C)OCC1CO1 (stereo not drawn) | inactive | inactive | 2.26% | – | – | inactive | 11 | -0.898% | inactive | 0.0184% | inactive | -5.74% | – | –
O=C(O)c1cccc(Cl)c1Cl | inactive | inactive | -1.06% | inactive | inactive | inactive | – | 6.72% | inactive | -3.88% | inactive | -2.92% | – | –
CCCCCCO | – | inactive | -0.44% | inactive | – | inactive | 4.6 | 3.47% | inactive | 2.06% | inactive | – | inactive | inactive
Nc1cc([N+](=O)[O-])ccc1C(=O)O | – | inactive | 3.7% and 3.8% | inactive | inactive | inactive | – | -6.72% and -9.32% | inactive | -5.92% and 1.25% | inactive | -7.92% and -2.55% | inactive | –
CCCCC(CC)C(=O)O (stereo not drawn) | inactive | inactive | – | inactive | inactive | inactive | -5.11 | -7.06% | inactive | 1.13% | inactive | -2.43% | – | –
Cc1cc(C2(c3cc(C)c(O)cc3C)OS(=O)(=O)c3ccccc32)c(C)cc1O | inactive | inactive | 0.42% | inactive | – | inactive | -15.6 | -2.41% | – | -3.33% | – | -10.4% | – | –
Nc1cccc(N)c1 | 21.1 µM (active) | – | 4.51% | inactive | inactive | inactive | – | 5.39% | inactive | 11.3% | inactive | -0.676% | inactive | –
CCNc1cc(O)ccc1C | inactive | inactive | 6.45% | inactive | inactive | inactive | – | – | inactive | -2.12% | – | -6.44% | – | –
COc1cccc2sc(N)nc12 | inactive | – | – | inactive | inactive | inactive | 1.42 | – | inactive | 8.89% | inactive | -2.03% | – | –
C=CCOC(=O)CCCCCCCC | – | – | -2.14% | inactive | inactive | inactive | 3.3 | -7.54% | inactive | -5.54% | inactive | -0.94% | inactive | inactive
CNc1ccc([N+](=O)[O-])cc1 | – | inactive | 1.91% | inactive | inactive | – | – | 0.311% | – | 8.26% | inactive | -2.03% | – | –
CCCCOCCOCCSC#N | inactive | inactive | -0.297% | inactive | inactive | – | -6.26 | 5.15% | – | -2.98% | inactive | 0.043% | – | –
C=Cc1ccccc1C=C | – | inactive | -0.496% | inactive | inactive | inactive | 4.89 | 3.31% | inactive | 5.55% | inactive | -1.6% | inactive | inactive
Cc1cc([N+](=O)[O-])ccc1N | inactive | – | 0.911% | – | inactive | inactive | -20.9 | -5.02% | inactive | 2.26% | inactive | – | inactive | –
C[C@@H]1O[C@@H](O[C@@H]2[C@@H](O)[C@H](OCCc3ccc(O)c(O)c3)O[C@H](CO[C@@H]3O[C@H](CO)[C@@H](O)[C@H](O)[C@H]3O)[C@H]2OC(=O)/C=C/c2ccc(O)c(O)c2)[C@H](O)[C@H](O)[C@H]1O | inactive | inactive | – | inactive | inactive | – | -6.98 | -6.2% | inactive | 1.79% | inactive | 0.275% | – | –
CC(=O)C1(C)CC2=C(CCCC2(C)C)CC1C (stereo not drawn) | – | – | -1.01% | inactive | inactive | inactive | 5.61 | -9.23% | inactive | 2.11% | inactive | -0.376% | inactive | –
